The results in this text go back to PMC11006913.

Common to all, as to assay: PBM; 200 nM protein, PBS
Common to all, as to conditions: dsDNA, one strand shown

For one experiment, the target named is T1, VENTX (Homo sapiens, UniProt O95231 78-163, R121Q).
T1 sequence: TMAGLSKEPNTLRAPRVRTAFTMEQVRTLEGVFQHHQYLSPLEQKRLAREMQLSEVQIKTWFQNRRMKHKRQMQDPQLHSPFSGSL

Experiment [1] has as its target HOXA4 (Homo sapiens, UniProt Q00056 201-287, W262R).
Experiment [2] addresses HOXA7 (Homo sapiens, UniProt P31268 116-202).
Experiment [3] addresses ALX4 (Homo sapiens, UniProt Q9H161 200-286).
Experiment [4] addresses PRRX1 (Homo sapiens, UniProt P54821 80-166, F113S).
The target in experiment [5] is HOXB6 (Homo sapiens, UniProt P17509 132-218, K202E).
Sequence of HOXB6 (Homo sapiens, UniProt P17509 132-218, K202E) (P17509 132-218 K202E): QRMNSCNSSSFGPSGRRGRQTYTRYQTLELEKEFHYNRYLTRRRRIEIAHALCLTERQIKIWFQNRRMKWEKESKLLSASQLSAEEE
Experiment [6] deals with ALX4 (Homo sapiens, UniProt Q9H161 200-286, Q225E).
Sequence of ALX4 (Homo sapiens, UniProt Q9H161 200-286, Q225E) (Q9H161 200-286 Q225E): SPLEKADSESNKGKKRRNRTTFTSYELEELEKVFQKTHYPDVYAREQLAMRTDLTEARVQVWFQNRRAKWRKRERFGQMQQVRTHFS
In experiment [7] the target is HOXA2 (Homo sapiens, UniProt O43364 129-215, R185T).
Sequence of HOXA2 (Homo sapiens, UniProt O43364 129-215, R185T) (O43364 129-215 R185T): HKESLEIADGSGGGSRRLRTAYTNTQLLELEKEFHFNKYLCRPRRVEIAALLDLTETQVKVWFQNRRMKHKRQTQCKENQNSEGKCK
Experiment [8] addresses MSX2 (Homo sapiens, UniProt P35548 130-214, R199I).
In experiment [9] the target is HOXA2 (Homo sapiens, UniProt O43364 129-215, R185K).
Sequence of HOXA2 (Homo sapiens, UniProt O43364 129-215, R185K) (O43364 129-215 R185K): as the sequence (O43364 129-215 R185T) above, with T57K counted along it
The target in experiment [10] is HOXA4 (Homo sapiens, UniProt Q00056 201-287).
Sequence of HOXA4 (Homo sapiens, UniProt Q00056 201-287) (Q00056 201-287): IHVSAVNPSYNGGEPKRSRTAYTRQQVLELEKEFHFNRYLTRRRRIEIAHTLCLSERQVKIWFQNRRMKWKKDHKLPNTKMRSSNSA
For experiment [11], the target named is MSX2 (Homo sapiens, UniProt P35548 130-214).
Sequence of MSX2 (Homo sapiens, UniProt P35548 130-214) (P35548 130-214): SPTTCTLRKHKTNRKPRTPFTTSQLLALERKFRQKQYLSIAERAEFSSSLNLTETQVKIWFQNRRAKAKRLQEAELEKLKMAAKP
The target of experiment [12] is MSX2 (Homo sapiens, UniProt P35548 130-214, F161Y).
Sequence of MSX2 (Homo sapiens, UniProt P35548 130-214, F161Y) (P35548 130-214 F161Y): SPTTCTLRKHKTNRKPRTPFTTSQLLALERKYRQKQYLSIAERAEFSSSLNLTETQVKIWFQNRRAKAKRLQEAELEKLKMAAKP
In experiment [13] the target is VAX1 (Homo sapiens, UniProt Q5SQQ9 86-172, T142I).
Sequence of VAX1 (Homo sapiens, UniProt Q5SQQ9 86-172, T142I) (Q5SQQ9 86-172 T142I): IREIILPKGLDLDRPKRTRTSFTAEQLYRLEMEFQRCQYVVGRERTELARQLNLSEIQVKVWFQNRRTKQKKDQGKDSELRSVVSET
The target in experiment [14] is HOXA7 (Homo sapiens, UniProt P31268 116-202, W177C).
Sequence of HOXA7 (Homo sapiens, UniProt P31268 116-202, W177C) (P31268 116-202 W177C): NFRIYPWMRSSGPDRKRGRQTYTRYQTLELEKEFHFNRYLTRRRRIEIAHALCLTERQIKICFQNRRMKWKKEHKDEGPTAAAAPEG
The target of the next experiment is ALX1 (Homo sapiens, UniProt Q15699 118-204).
Sequence of ALX1 (Q15699 118-204): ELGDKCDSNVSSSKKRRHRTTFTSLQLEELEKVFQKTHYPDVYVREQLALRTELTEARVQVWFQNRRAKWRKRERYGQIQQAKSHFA
The target in experiment [15] is HOXA4 (Homo sapiens, UniProt Q00056 201-287, W262F).
Sequence of HOXA4 (Homo sapiens, UniProt Q00056 201-287, W262F) (Q00056 201-287 W262F): as the sequence (Q00056 201-287) above, with W62F counted along it
Experiment [16] deals with PRRX1 (Homo sapiens, UniProt P54821 80-166).
Sequence of PRRX1 (Homo sapiens, UniProt P54821 80-166) (P54821 80-166): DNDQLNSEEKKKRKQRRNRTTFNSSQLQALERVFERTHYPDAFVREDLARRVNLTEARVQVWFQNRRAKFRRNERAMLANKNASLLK
The target in experiment [17] is VAX1 (Homo sapiens, UniProt Q5SQQ9 86-172, K157R).
Sequence of VAX1 (Homo sapiens, UniProt Q5SQQ9 86-172, K157R) (Q5SQQ9 86-172 K157R): as the sequence (Q5SQQ9 86-172 T142I) above, with I57T, K72R counted along it
Experiment [18] has as its target HOXB6 (Homo sapiens, UniProt P17509 132-218).

Sequence of PRRX1 (Homo sapiens, UniProt P54821 80-166, F113S) (P54821 80-166 F113S): as the sequence (P54821 80-166) above, with F34S counted along it
Sequence of MSX2 (Homo sapiens, UniProt P35548 130-214, R199I) (P35548 130-214 R199I): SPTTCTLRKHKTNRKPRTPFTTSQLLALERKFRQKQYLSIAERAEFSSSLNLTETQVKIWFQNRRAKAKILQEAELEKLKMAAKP
Sequence of ALX4 (Homo sapiens, UniProt Q9H161 200-286) (Q9H161 200-286): as the sequence (Q9H161 200-286 Q225E) above, with E26Q counted along it
Sequence of HOXA4 (Homo sapiens, UniProt Q00056 201-287, W262R) (Q00056 201-287 W262R): as the sequence (Q00056 201-287) above, with W62R counted along it
Sequence of HOXA7 (Homo sapiens, UniProt P31268 116-202) (P31268 116-202): as the sequence (P31268 116-202 W177C) above, with C62W counted along it
Sequence of HOXB6 (Homo sapiens, UniProt P17509 132-218) (P17509 132-218): as the sequence (P17509 132-218 K202E) above, with E71K counted along it

Consider GTAATTAC, for which the binding signal is 12.4 upbm affinity estimate (log intensity, higher = more binding, comparable within an allelic series) in the experiment with VENTX; 10.8 upbm affinity estimate (log intensity, higher = more binding, comparable within an allelic series) in the experiment with HOXA4 [1]; 12.5 upbm affinity estimate (log intensity, higher = more binding, comparable within an allelic series) with HOXA7 [2]; 14.3 upbm affinity estimate (log intensity, higher = more binding, comparable within an allelic series) with ALX4 [3]; 11.5 upbm affinity estimate (log intensity, higher = more binding, comparable within an allelic series) with PRRX1 [4]; 10.4 upbm affinity estimate (log intensity, higher = more binding, comparable within an allelic series) with HOXB6 [5]. The binding signal in the experiment with ALX4 [6] is 13.5 upbm affinity estimate (log intensity, higher = more binding, comparable within an allelic series); in the experiment with HOXA2 [7], 14.1 upbm affinity estimate (log intensity, higher = more binding, comparable within an allelic series); with MSX2 [8] it was 13.2 upbm affinity estimate (log intensity, higher = more binding, comparable within an allelic series); in the experiment with HOXA2 [9], 14.3 upbm affinity estimate (log intensity, higher = more binding, comparable within an allelic series); with HOXA4 [10], 14.3 upbm affinity estimate (log intensity, higher = more binding, comparable within an allelic series); with MSX2 [11], 14.2 upbm affinity estimate (log intensity, higher = more binding, comparable within an allelic series). In addition, the binding signal with MSX2 [12] is 13.9 upbm affinity estimate (log intensity, higher = more binding, comparable within an allelic series); with VAX1 [13], 13.9 upbm affinity estimate (log intensity, higher = more binding, comparable within an allelic series); with HOXA7 [14], 9.01 upbm affinity estimate (log intensity, higher = more binding, comparable within an allelic series); with ALX1, 12.5 upbm affinity estimate (log intensity, higher = more binding, comparable within an allelic series); with HOXA4 [15], 12.5 upbm affinity estimate (log intensity, higher = more binding, comparable within an allelic series); with PRRX1 [16], 13.5 upbm affinity estimate (log intensity, higher = more binding, comparable within an allelic series). For the same sequence, the binding signal is 13.9 upbm affinity estimate (log intensity, higher = more binding, comparable within an allelic series) in the experiment with VAX1 [17] and 12.8 upbm affinity estimate (log intensity, higher = more binding, comparable within an allelic series) with HOXB6 [18].

Regarding TAATTACA, the binding signal in the experiment with VENTX is 12.2 upbm affinity estimate (log intensity, higher = more binding, comparable within an allelic series); with HOXA4 [1], 10.8 upbm affinity estimate (log intensity, higher = more binding, comparable within an allelic series); with HOXA7 [2], 12.1 upbm affinity estimate (log intensity, higher = more binding, comparable within an allelic series); with ALX4 [3], 14.2 upbm affinity estimate (log intensity, higher = more binding, comparable within an allelic series); with PRRX1 [4], 11.6 upbm affinity estimate (log intensity, higher = more binding, comparable within an allelic series); with HOXB6 [5] it was 10.2 upbm affinity estimate (log intensity, higher = more binding, comparable within an allelic series). Further, the binding signal is 13.5 upbm affinity estimate (log intensity, higher = more binding, comparable within an allelic series) with ALX4 [6]; 13.9 upbm affinity estimate (log intensity, higher = more binding, comparable within an allelic series) with HOXA2 [7]; 13.1 upbm affinity estimate (log intensity, higher = more binding, comparable within an allelic series) with MSX2 [8]; 14 upbm affinity estimate (log intensity, higher = more binding, comparable within an allelic series) with HOXA2 [9]; 14.2 upbm affinity estimate (log intensity, higher = more binding, comparable within an allelic series) in the experiment with HOXA4 [10]; 14.1 upbm affinity estimate (log intensity, higher = more binding, comparable within an allelic series) with MSX2 [11]. For the same sequence, the binding signal in the experiment with MSX2 [12] was 13.7 upbm affinity estimate (log intensity, higher = more binding, comparable within an allelic series); with VAX1 [13], 13.6 upbm affinity estimate (log intensity, higher = more binding, comparable within an allelic series); in the experiment with HOXA7 [14], 8.98 upbm affinity estimate (log intensity, higher = more binding, comparable within an allelic series); in the experiment with ALX1, 12.5 upbm affinity estimate (log intensity, higher = more binding, comparable within an allelic series); in the experiment with HOXA4 [15], 12.3 upbm affinity estimate (log intensity, higher = more binding, comparable within an allelic series); in the experiment with PRRX1 [16], 13.5 upbm affinity estimate (log intensity, higher = more binding, comparable within an allelic series). Besides, the binding signal was 13.6 upbm affinity estimate (log intensity, higher = more binding, comparable within an allelic series) in the experiment with VAX1 [17] and 12.5 upbm affinity estimate (log intensity, higher = more binding, comparable within an allelic series) with HOXB6 [18].

Consider CTCAATTA, for which the binding signal with HOXA4 [1] was 10.4 upbm affinity estimate (log intensity, higher = more binding, comparable within an allelic series); in the experiment with ALX4 [3] it was 13.9 upbm affinity estimate (log intensity, higher = more binding, comparable within an allelic series); with PRRX1 [4], 11.2 upbm affinity estimate (log intensity, higher = more binding, comparable within an allelic series); with ALX4 [6], 13.1 upbm affinity estimate (log intensity, higher = more binding, comparable within an allelic series); in the experiment with HOXA2 [7], 12.6 upbm affinity estimate (log intensity, higher = more binding, comparable within an allelic series); in the experiment with MSX2 [8], 12.7 upbm affinity estimate (log intensity, higher = more binding, comparable within an allelic series). The binding signal with HOXA2 [9] was 13 upbm affinity estimate (log intensity, higher = more binding, comparable within an allelic series); with HOXA4 [10], 13.6 upbm affinity estimate (log intensity, higher = more binding, comparable within an allelic series); in the experiment with MSX2 [11], 13.9 upbm affinity estimate (log intensity, higher = more binding, comparable within an allelic series); with MSX2 [12] it was 13.5 upbm affinity estimate (log intensity, higher = more binding, comparable within an allelic series); with VAX1 [13], 12.8 upbm affinity estimate (log intensity, higher = more binding, comparable within an allelic series); with ALX1 it was 12.4 upbm affinity estimate (log intensity, higher = more binding, comparable within an allelic series). Also, the binding signal in the experiment with HOXA4 [15] is 11.4 upbm affinity estimate (log intensity, higher = more binding, comparable within an allelic series); in the experiment with PRRX1 [16], 13.4 upbm affinity estimate (log intensity, higher = more binding, comparable within an allelic series); with VAX1 [17], 12.9 upbm affinity estimate (log intensity, higher = more binding, comparable within an allelic series).

Take CCAGGTCC: the binding signal with VENTX was 7.92 upbm affinity estimate (log intensity, higher = more binding, comparable within an allelic series); with HOXA2 [7], 7.34 upbm affinity estimate (log intensity, higher = more binding, comparable within an allelic series); with HOXA2 [9], 10.3 upbm affinity estimate (log intensity, higher = more binding, comparable within an allelic series).

In the case of GGCAGGCC, the binding signal with ALX1 is 6.33 upbm affinity estimate (log intensity, higher = more binding, comparable within an allelic series).

TAATTAGA: the binding signal with VENTX is 12.5 upbm affinity estimate (log intensity, higher = more binding, comparable within an allelic series); with HOXA4 [1], 10.8 upbm affinity estimate (log intensity, higher = more binding, comparable within an allelic series); with HOXA7 [2] it was 11.5 upbm affinity estimate (log intensity, higher = more binding, comparable within an allelic series); with ALX4 [3], 14.5 upbm affinity estimate (log intensity, higher = more binding, comparable within an allelic series); in the experiment with PRRX1 [4], 11.9 upbm affinity estimate (log intensity, higher = more binding, comparable within an allelic series); with HOXB6 [5], 10 upbm affinity estimate (log intensity, higher = more binding, comparable within an allelic series). Also, the binding signal is 14.2 upbm affinity estimate (log intensity, higher = more binding, comparable within an allelic series) with ALX4 [6]; 13.9 upbm affinity estimate (log intensity, higher = more binding, comparable within an allelic series) with HOXA2 [7]; 13.2 upbm affinity estimate (log intensity, higher = more binding, comparable within an allelic series) in the experiment with MSX2 [8]; 13.9 upbm affinity estimate (log intensity, higher = more binding, comparable within an allelic series) with HOXA2 [9]; 14.1 upbm affinity estimate (log intensity, higher = more binding, comparable within an allelic series) in the experiment with HOXA4 [10]; 14.1 upbm affinity estimate (log intensity, higher = more binding, comparable within an allelic series) in the experiment with MSX2 [11]. In addition, the binding signal with MSX2 [12] was 13.7 upbm affinity estimate (log intensity, higher = more binding, comparable within an allelic series); with VAX1 [13] it was 13.7 upbm affinity estimate (log intensity, higher = more binding, comparable within an allelic series); with HOXA7 [14], 8.87 upbm affinity estimate (log intensity, higher = more binding, comparable within an allelic series); with ALX1, 13 upbm affinity estimate (log intensity, higher = more binding, comparable within an allelic series); with HOXA4 [15], 12.1 upbm affinity estimate (log intensity, higher = more binding, comparable within an allelic series); in the experiment with PRRX1 [16] it was 13.6 upbm affinity estimate (log intensity, higher = more binding, comparable within an allelic series). For the same sequence, the binding signal is 13.9 upbm affinity estimate (log intensity, higher = more binding, comparable within an allelic series) in the experiment with VAX1 [17] and 12 upbm affinity estimate (log intensity, higher = more binding, comparable within an allelic series) in the experiment with HOXB6 [18].
